# Source: PubChem (National Center for Advancing Translational Sciences (NCATS))
# This is a sample that favours compounds with a hit; in the whole collection about 17% have one here.
# TDP1 cell noCPT = qHTS for Inhibitors of human tyrosyl-DNA phosphodiesterase 1 (TDP1): qHTS in cells in absence of CPT. Potency, µM (titrated, usually from 46.2 µM), inactives show at the highest dose activity change, negative = growth inhibition, actives largely listed as inhibitors. DT40 Tdp1-/- hTDP1 cells, no CPT, ATP luminescence, 48 h. actives 15% (n = 420,000); further: on the % scale 0 is the no-effect control and ±100 the full control effect; nearly all actives have a fitted effect of over 55% in size
#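 DT40 Tdp1-/-;hTDP1 cells, no CPT (DMSO vehicle only), 400 cells/well; compounds pin-transferred; ≥48 hr, 37 °C; CellTiter-Glo 30 min RT dark, luminescence read.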
# TGFb inhibitor = TGF-b pathway inhibition | HepG2 CAGA-GFP TGF-b/SMAD3 reporter, GFP fluorescence, 18 h; TGF-beta stimulated, 500 pg/mL final | Potency, µM (series often up to 46.1 µM), for inactives: at the top dose activity, negative = inhibition, most hits filed as inhibitors | actives 1.2% (n = 410,000) | AID 588855; further: on the % scale 0 is the no-effect control and ±100 the full control effect; nearly all actives have a fitted effect of over 65% in size
#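 GFP signal (ex488/em500-530) from TGF-beta-stimulated HEPG2 CAGA-GFP cells, 500 pg/mL final, 18 h at 37 degrees C in DMEM plus 1% FBS, normalized to unstimulated and DMSO-stimulated controls.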
# HT1080-NT tox = kills 2HG-producing HT-1080-NT fibrosarcoma cells; HT-1080-NT fibrosarcoma viability, CellTiter-Glo ATP luminescence, 48 h; Potency, µM (highest dose often 46.1 µM), for inactives: top-dose activity, negative = less viability, actives largely listed as cytotoxic; actives 1.6% (n = 360,000);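 further: NT is the 2HG producing partner of a matched IDH1 knockdown line; 0% = DMSO-treated cells and -100% = media-only wells without cells; nearly all actives have a fitted effect of over 55% in size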
#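 A 48-hour cytotoxicity screen used HT-1080-NT cells plated 2 hours before compound delivery. ATP-based CellTiter-Glo luminescence measured viability, normalized to DMSO and no-cell controls.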
# TDP1 cell CPT = DT40-hTDP1 cell growth loss with CPT. chicken DT40 Tdp1-/-;hTDP1 cells + 20 nM CPT, ATP luminescence, 48 h. Potency, µM (titrated, usually from 46.2 µM), inactives show top-dose activity change, negative = growth inhibition, usual class: inhibitors. actives 12% (n = 420,000); further: on the % scale 0 is the no-effect control and ±100 the full control effect; nearly all actives have a fitted effect of over 55% in size
#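 Chicken DT40 Tdp1-/- cells stably complemented with human TDP1 were seeded at 400 cells/well in medium containing 20 nM camptothecin, exposed to pin-transferred compounds, and grown at 37 °C for at least 48 hr. Viability was read as ATP luminescence.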
# HT1080 IDH1KD tx = HT-1080 IDH1 knockdown cell toxicity (counter line); Potency, µM (series often up to 46.1 µM), inactives show at the highest dose activity, negative = toxicity, usual class: cytotoxic; AID 686971; actives 2% (n = 360,000); HT-1080 IDH1 knockdown viability, ATP luminescence, 48 h;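 further: 0% = DMSO wells and -100% = cell-free medium wells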
#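 After a 2 h attachment period, IDH1KD HT-1080 cells took pin-transferred compound for 48 h at 37 °C; ATP-based luminescence after 10 min room-temperature reagent incubation reported viability.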
# HepG2 viability = counter-screen for TGF-b inhibitors: cytotoxicity in HepG2 cells | HepG2 CAGA-GFP viability, ATP luminescence, 18 h | Potency, µM (highest dose often 46.1 µM), without a hit: at the top dose activity change, negative = cytotoxicity, hits mostly cytotoxic | actives 0.76% (n = 410,000) | AID 588856
#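 CellTiter-Glo luminescence gave cytotoxicity after 18 hours at 37 degrees C. The cells were HepG2 CAGA-GFP in 1% FBS DMEM, stimulated with 500 pg/mL TGF-beta after compound addition. %Activity was normalised to no-cell wells (complete cell-killing) and DMSO (no toxicity), and curves were fitted and classified.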
# Numbers without * were called inactive; ? = inconclusive; nt = no result shown; [ ] = dose if it differs, or a comment. The call rests on the fitted dose curve; in most records, active means well fitted curve in the direction sought with a large enough effect; inconclusive means small, poorly fitted or top-dose-only effect, or another doubt; inactive means no such curve, though single readings can be large; an effect the other way counts as inactive or inconclusive. Potency means the concentration at half of the fitted maximal effect.
SMILES,TDP1 cell noCPT,TGFb inhibitor,HT1080-NT tox,TDP1 cell CPT,HT1080 IDH1KD tx,HepG2 viability
COc1ccc(F)cc1C(=O)C1CCCN(C(=O)c2cccc(N(C)C)c2)C1 (centres undefined),?,-19%,-2%,?,0%,-19%
CCOC(=O)C1=C(CCl)NC(=O)NC1c1ccc2c(c1)OCO2 (centres undefined),2.6µM*,?,?,15µM*,?,-47%
Cc1csc2nc(-c3cccc(NC(=O)c4ccccc4F)c3)cn12,?,-2%,nt,?,nt,-51%
COc1cc(Nc2ncc3c(n2)CCN(C(=O)Nc2ccc(C(C)C)cc2)C3)cc(OC)c1OC,12µM*,?,21µM*,?,18µM*,-22%
CCC12CN3CC(CC)(CN(C1)C3c1ccc(OCc3ccccc3)cc1)C2=O (centres undefined),?,11%,nt,?,nt,-1%
CCCCCC(=O)N1C[C@@H](n2cc(C3CC3)nn2)[C@H](O)C[C@@H]1c1ccc(Cl)cc1,21µM*,-6%,-12%,16µM*,-17%,-31%
Cc1cc(C)c2c(c1)c1nnc(SCCN3CCOCC3)nc1n2C,8.2µM*,-14%,-2%,-8%,4%,-18%
Cc1ccc(C(=O)NCC(c2ccco2)N2CCc3ccccc3C2)cc1 (centres undefined),?,-19%,4%,?,0%,3%
COc1ccc(C2=C(C=O)Cc3ccccc3O2)cc1,?,-28%,?,?,?,-3%
Cc1c(O)c(CN2CCCC2)cc2c3c(c(=O)oc12)CCC3,-6%,-10%,9%,0%,-1%,10%
CCOC(=O)[C@H]1[C@H]2COc3ccc(Cl)cc3[C@@H]2N2C(=O)[C@@H](C)NC(=O)[C@@]12C,-10%,0%,14%,?,14%,3%
CCNc1ncc2nc(-c3ccc(OC)cc3)c(=O)n(-c3ccc(OC)cc3)c2n1,0.033µM*,nt,nt,?,nt,nt
NC(=O)CC(NC(=O)c1ccccc1)c1ccc(NC2CCCCCCC2)c([N+](=O)[O-])c1 (centres undefined),23µM*,-1%,?,23µM*,-24%,-3%
c1ccc(-c2ncnc3ccccc23)cc1,-21%,-2%,10%,-21%,19%,2%
CC(C)C[C@@H](CNCC(=O)[C@H](Cc1c[nH]c2ccccc12)NC(=O)c1[nH]cnc1C(=O)N[C@@H](C)CN)NC(=O)c1nc[nH]c1C(=O)N[C@@H](Cc1ccccc1)C(=O)O,1%,-21%,7%,5%,9%,-3%
CC1=C(C(=O)N(C)C)CC(CC(=O)NC(c2ccccc2)c2ccccc2)C(=O)N1CCC1=CCCCC1 (centres undefined),21µM*,15%,-2%,?,-1%,-5%
CCc1ccc(-n2c3nc(=O)[nH]c(=O)c-3cc3c(C)nn(-c4ccccc4)c32)cc1,10%,4%,nt,6%,nt,1%
Cc1ccc(SCc2nc3ccccc3n2CC(=O)Nc2ccc(Cl)cc2)cc1,?,?,?,21µM*,?,-58%
CC12CCC=CC1=C(C=O)C1C2CCC2(C)C(O)CCC12 (centres undefined),26µM*,0%,-9%,?,?,-5%
Cc1ccc(C(=O)Nc2ccc3oc(-c4cc(Br)ccc4Cl)nc3c2)cc1,?,-7%,nt,23µM*,nt,-18%
COCCCN1CC(=O)N2C(c3ccccc3)c3[nH]c4ccccc4c3C[C@H]2C1=O (some centres undefined),4%,-18%,-10%,8%,-6%,-14%
O=C(Cc1ccc(Cl)cc1)Nc1ccncc1,9.2µM*,-9%,-9%,12µM*,?,-2%
Cc1ccc(Cl)cc1N1CCN(C(=O)c2noc(C(C)C)c2[N+](=O)[O-])CC1,?,-2%,?,23µM*,?,1%
NC(c1csc(Nc2ccc(C(=O)c3ccccc3)cc2)n1)c1ccccc1Cl (centres undefined),?,?,?,21µM*,?,-24%
Cc1ccc(-n2ncc(C(=O)Nc3cc(Cl)ccc3Cl)c2C2CCNCC2)cc1,23µM*,?,-1%,23µM*,?,-19%
SMILES,TDP1 cell noCPT,TGFb inhibitor,HT1080-NT tox,TDP1 cell CPT,HT1080 IDH1KD tx,HepG2 viability
CCc1cccc(CC)c1NC(=O)CN1C(=O)C(=O)c2ccccc21,3.3µM*,?,nt,5.2µM*,nt,-40%
CC1OC(CCc2cccc(Cl)c2)Cc2[nH][nH]c(=O)c21 (centres undefined),-58%,nt,-13%,-39%,-13%,nt
O=c1c(-c2cccs2)nc2cncnc2n1C1CC1,-15%,nt,nt,0%,nt,nt
COc1cccc(CC(=O)Nc2c(C(=O)N3CCN(c4ccccc4F)CC3)oc3ccccc23)c1,4.6µM*,9%,nt,5.8µM*,nt,1%
CC(=O)N1CCC[C@H]1C(=O)NCC1Cc2cc(Cl)cc(-c3ccc4[nH]ccc4c3)c2O1 (some centres undefined),?,nt,nt,23%[9.04 µM],nt,nt
O=S(=O)(Nc1c(O)ccc2ccccc12)c1ccccc1,16µM*,?,-6%,?,-10%,-28%
O=C(Nc1c(C(=O)N2CCN(c3ccccc3F)CC2)oc2ccccc12)c1cccc(F)c1,?,10%,nt,?,nt,-3%
CC(C)N1CCN(C(=O)c2ccc([N+](=O)[O-])cc2)CC1,1%,-19%,9%,5%,7%,11µM*
Cc1ccc(C(=O)NC(=S)/C=C2\N(C)c3ccccc3C2(C)C)cc1,3.7µM*,-27%,-15%,8.2µM*,-21%,-25%
O=C(CC1NCCc2ccccc21)Nc1ccccc1Cl (centres undefined),-25%,1%,11%,0%,17%,-4%
COc1ccc(-c2nc(-c3ccccn3)no2)cc1,?,-1%,8.2µM*,15µM*,9.2µM*,3.5µM*
CCOc1ccc(-n2c(SCC(=O)N3CCC(C)CC3)nc3c([nH]c4ccccc43)c2=O)cc1,5.2µM*,2%,nt,2.1µM*,nt,-12%
